This note sets out measurements from PubChem BioAssay.

Sequence of Concanavalin-A (Canavalia ensiformis) (P02866 whole entry, looked up): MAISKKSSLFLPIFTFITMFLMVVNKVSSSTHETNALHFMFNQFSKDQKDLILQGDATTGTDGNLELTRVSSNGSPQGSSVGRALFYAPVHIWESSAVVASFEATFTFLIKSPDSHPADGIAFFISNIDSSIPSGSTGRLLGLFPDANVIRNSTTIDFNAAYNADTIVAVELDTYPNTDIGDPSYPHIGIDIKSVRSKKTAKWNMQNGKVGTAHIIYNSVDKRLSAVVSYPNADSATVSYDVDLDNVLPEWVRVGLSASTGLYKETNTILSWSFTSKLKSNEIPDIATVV

In the first experiment the test system is Chordin-like protein 2 (CHRDL2). The experiment can be described thus: compounds binding chordin-like 2 – biochemical, small-molecule microarray, 635 nm fluorescence, primary screen (AID 1126).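 Note: printed compound slides probed with Chrdl2 protein at 4 µg/mL for 1 h at 4 C; score merges 667 nm emission intensity with signal to noise over three replicate slides.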 The conditions noted are these: fluorescence 635 nm, higher = more signal.
`COC(=O)[C@H](Cc1ccccc1)N1CC(C)(OC)O[C@@H](Cc2ccccc2)[C@H]1/C=C/C1CC1` (some centres undefined) showed a composite z-score of -0.359.

For the compound `C[C@H]1C2[C@H](Cc3ccccc3)NC(=O)[C@]23C(=O)N[C@@H](Cc2ccccc2)C(=O)N2CCC[C@H]2C(=O)NC/C=C/CC/C=C/C3[C@@H]2O[C@]12C` (some centres undefined), the composite z-score stood at 0.638.

The compound `C=C(C(=O)CC[C@@H](OC(=O)c1ccccc1-c1ccccc1C(=O)O)c1cccc(OCCO)c1)C(C)C` gave a composite z-score of 1.26.

Compound `C=C(CCCC)C(=O)CC[C@H](OC(=O)c1ccccc1-c1ccccc1C(=O)O)c1cccc(OCCO)c1` came in with a composite z-score of -0.189.

In turn, `C=C(CCCC)/C(=C/C[C@@H](OC(C)=O)c1cccc(OCCO)c1)c1cc(C(=O)OC)ccc1OC` yielded a composite z-score of -0.0137.

The compound `CCCCCN1CC=CC23O[C@@H]4/C=C\CCCOC(=O)C4[C@H]2C(=O)N(CCO)[C@@H]3C1=O` (some centres undefined) came in with a composite z-score of 0.323.

In turn, `O=C1NC(=O)C2C1C=CC(C(O)C1CCCCC1)N2Nc1ccccn1` (centres undefined) registered a composite z-score of 0.342.

For `COC(=O)C1(CC(C)C)C=C2C(=C(C)C(=O)C2C)CN1` (centres undefined), the composite z-score came out at 0.0633.

Compound `Cc1ccc(N2C(=O)c3ccccc3[C@@H](C(=O)NCCN3CCOCC3)[C@@H]2c2ccc(CO)cc2)nc1` registered a composite z-score of -1.27.

In the case of `COCCOC(=O)N1C(=O)[C@@]2(c3cc(C#CCNC(N)=O)ccc31)[C@H](c1ccc(O)cc1)N1[C@H](c3ccccc3)[C@H](c3ccccc3)OC(=O)[C@H]1[C@@H]2C(=O)N1CCc2cc(OC)c(OC)cc2C1`, the composite z-score worked out at 0.431.

Consider `O=C(NC1CC1)[C@@H]1c2ccccc2C(=O)N(C2CCCCC2)[C@H]1c1ccc(CO)cc1`, for which the composite z-score was -0.696.

In turn, `COc1ccc([Si](C)(C)[C@@H]2[C@@H](CC(=O)N(CCO)Cc3ccccc3)O[C@]3(C(=O)N(Cc4cccc(I)c4)c4ccccc43)[C@H]2C)cc1` registered a composite z-score of 1.12.

The next experiment addresses Concanavalin-A (Canavalia ensiformis) (UniProt P02866). Kind of experiment: compounds binding concanavalin A lectin – biochemical, small-molecule microarray, Alexa647 label, 635 nm, artefact control for SMM control protein annotation, primary screen (AID 1127).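 Note: z combines 667 nm emission intensity with signal-to-noise across three replicate slides.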 As to conditions: ConA-A647 binding fluorescence, higher = more signal.
In turn, `O=C(O)C1=CC[C@H]2C(=O)N(c3ccccc3)C(=O)[C@@H]12` gave a composite z-score of 1.02.

The compound `CCc1cccc(NC(=O)O[C@H]2[C@H](OC(=O)Nc3ccccc3-c3ccccc3)[C@H](OC(=O)Nc3ccccc3-c3ccccc3)[C@@H](OC)O[C@@H]2CO)c1` showed a composite z-score of 1.12.

As to `C=C(COC)/C(=C/C[C@@H](OC(C)=O)c1cccc(OCCO)c1)c1cnc2ccccc2c1`, the composite z-score came out at 0.877.

`Cc1ccc(S[C@]2(C(=O)NCc3ccccc3)CC(=O)N(Cc3ccccc3C(F)(F)F)[C@@H]2c2ccc(CO)cc2I)cc1` showed a composite z-score of -0.546.

Take `COCCOC(=O)N1C(=O)[C@@]2(c3cc(C#CC4(O)CCCCCC4)ccc31)[C@H](C(N)=O)[C@H]1C(=O)O[C@H](c3ccccc3)[C@H](c3ccccc3)N1[C@@H]2c1ccc(OCCO)cc1`: the composite z-score stood at 1.17.

Consider `COc1c(C)cc(-c2cc3c(c(CCc4ccccc4)n2)[Si](C(C)C)(C(C)C)O[C@H]3c2ccccc2)cc1C`, for which the composite z-score came to 0.398.

In turn, `COC(=O)[C@@]1(Cc2ccc(F)cc2)[C@H]2c3cc(C(=O)N(C)C)n(Cc4cccc5ccccc45)c3C[C@H]2CN1C(=O)c1ccccc1` had a composite z-score of 0.162.

Compound `CC(C)C[C@@H]1NC(=O)[C@@H]2C[C@H](C(=O)NCCCCCNC(=O)CS)[C@H](c3ccc(O)cc3)N2C1=O` returned a composite z-score of 0.374.

Compound `C=C[C@@H](CO)NS(=O)(=O)c1ccc(Br)cc1` showed a composite z-score of -1.76.

With `COC(=O)[C@@]1(Cc2ccc(F)cc2)[C@H]2c3cc(C(=O)N(C)C)n(CCF)c3C[C@H]2CN1C(=O)c1ccccc1`, the composite z-score was determined as 0.476.

For `COC(=O)[C@@]1(Cc2ccccc2)[C@H]2c3cc(C(=O)N(C)C)n(Cc4nc5ccccc5[nH]4)c3C[C@H]2CN1C(=O)c1ccccc1`, the composite z-score amounted to 1.09.

On to `C=C(C(=O)CC[C@@H](OC(=O)c1ccccc1-c1ccccc1C(=O)O)c1ccc(OCCO)cc1)C(C)C`, for which the composite z-score came out at 0.94.

`COCCOC(=O)N1C(=O)[C@@]2(c3cc(C#CCCO)ccc31)[C@H](C(=O)N1CCN(c3ncccn3)CC1)[C@H]1C(=O)O[C@H](c3ccccc3)[C@H](c3ccccc3)N1[C@@H]2c1ccc(OCCO)cc1` showed a composite z-score of 1.12.

Turning to `O=C1OC[C@@H](c2ccccc2)n2cc(/C=C/c3ccccc3)cc21`, the composite z-score was 0.51.

The compound `CCOC(=O)C[C@H]1[C@H](OC(=O)c2cc3ccccc3oc2=O)[C@@H](NC(=O)Cc2ccc(OC)cc2)c2cc(OCCCO)ccc2N1C(=O)Cc1ccc(OC)cc1` registered a composite z-score of 0.817.

`C=CCN1C(=O)[C@@]2(O[C@@H](CCO)[C@H]([Si](C)(C)c3ccc(OC)cc3)[C@H]2C)c2cc(N3CCCCC3=O)ccc21` had a composite z-score of 0.901.

`COc1ccc(CCNC(=O)[C@@]2(C)c3ccccc3C(=O)N(Cc3ccc(OC(F)(F)F)cc3)[C@H]2c2ccc(CO)cc2)cc1`: the composite z-score is 0.781.
